# PubChem BioAssay (NCI)
# Several values for one entry are separate records, joined by “and”; a condition that tells them apart may be missing. Identical values can stand only once. Compounds without any hit were thinned out: in the full panel of roughly 79,000, 15% have a hit. A structure can be active in one record and inactive in another. Activity calls are given as the source filed them. Cut-off read from the data, not from the text of the source: active = growth inhibition above about 70%; inactive = the rest.
# Test: NCI Yeast Anticancer Drug Screen. Data for the sgs1 mgt1 strain (AID 161);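 note: 0% = growth of cultures given vehicle only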
# Conditions: S. cerevisiae sgs1 mgt1 strain, stronger effect = higher value
# Experimental: Growth inhibition of yeast strains with defined genetic alterations is measured as a screen for potential anti-cancer activity. Selected strains with alterations in DNA damage repair or cell cycle control were exposed to compounds and growth inhibition was measured relative to vehicle treated controls. The strain used in this assay is sgs1 mgt1
# [1] = at 5.0 µM (retest, dose inferred, filed as 0.5)
# [2] = at 50.0 µM (retest, dose inferred, filed as 5.0)
SMILES,growth inhibition [1],growth inhibition [2],growth inhibition (at 50.0 µM)
O=[N+]([O-])c1cc2c([N+](=O)[O-])cccc2o1,19% (inactive),99% (active),99.2% (active)
CN(C)CCCNc1ccnc2c(COC(=O)N(CCCl)CCCl)ccc([N+](=O)[O-])c12,34% (inactive),75% (active),74.2% (active)
Oc1cccnc1[Se],-10% (inactive),4% (inactive),95.3% (active)
O=C1c2ccc3ccccc3c2CCC1N1CCCCC1 (stereo not given),19% (inactive),98% (active),99.2% (active)
O=c1oc2ccccc2c(O)c1C(c1ccc(-c2ccccc2)cc1)c1c(O)c2ccccc2oc1=O,-16% (inactive),97% (active),81.6% (active)
CS(=O)(=O)[O-].CS(=O)(=O)[O-].NC1CCCCC1N.[Pt+4] (stereo not given),100% (active),99% (active),92% (active)
CC12CCC3C(CCC4CC(N5CCCCC5)=CCC43C)C1CCC2O (stereo not given),5% (inactive),99% (active),47.1% (inactive)
CCCOc1ccc(/C=C/[N+](=O)[O-])cc1N,78% (active),-8% (inactive),99.5% (active)
CCOC(=O)c1ccccc1N,-10% (inactive),1% (inactive),-5.7% (inactive)
CC(=O)OC1CCC2(C)C3CCC4(C)C(OC(=O)c5ccccc5)CCC4C3CC(Br)C2(O)C1 (stereo not given),44% (inactive),64% (inactive),89.5% (active)
Cc1ccc([C@H]2N[C@@H]2c2ccccn2)cc1,-5% (inactive),-12% (inactive),3.45% (inactive)
Cc1ccc(C(=O)OC(C(=O)O)C(OC(=O)c2ccc(C)cc2)C(=O)O)cc1 (stereo not given) (tested in a mixture with another compound),28% (inactive),70% (active),21.2% (inactive) and 93.8% (active)
CC(Cl)CNC(C)C (stereo not given),-64% (inactive),-67% (inactive),3.25% (inactive)
CC1=C(CO)C2=C(C)C3(CC3)[C@@](C)(O)C(=O)C2=C1,–,–,43.9% (inactive)
